These results are taken from PubChem BioAssay (EPA / NIEHS).

Values joined by “and” are separate entries in the source; they are usually repeats but may differ in a detail not shown here. Equal values may be shown once. Active and inactive are the calls of the source. How the source made its calls: active means hit-call score of the fitted dose curve at least 0.9, where 1 is the maximum; inactive means score below 0.9.

The nature of this assay: IUF_NPC4_neurite_length_120hr: Leibniz Research Institute for Environmental Medicine (IUF) 120-hour Neuronal Morphology Assay for Neurite Length (NPC4) (AID 2284302). The procedure: IUF_NPC2-5 is a cell-based, multiplexed assay that uses hNPC, a human primary neural progenitor cells, with measurements taken at 72 or 120 hours after chemical dosing in a 96-well plate. Human neural progenitor cells (hNPC) are generated from human fetal brain cortex at gestational week (GW) 16-19. In the neural progenitor cell migration and differentiation assay (NPC2-5), hNPCs grown as spheres are plated on an extracellular matrix and migrate and differentiate out of the sphere core. The processes radial glia migration, neuronal and oligodendrocyte migration as well as neuronal differentiation, neuronal morphology and oligodendrocyte differentiation are studied using automated phase contrast imaging and automated fluorescence imaging in combination with high content image analysis. In parallel, the cell viability is assessed using an alamar blue viability assay and the cytotoxicity using a lactate dehydrogenase dependent membrane integrity assay.IUF_NPC4_neurite_length_120hr is one of 12 assay components measured from the IUF_NPC2-5 assay. The neurite length at 120 hr is the mean length in um of all neurons (see IUF_NPC3_neuronal_differentiation_120hr) that are identified by the skeletonization algorithm in Omnisphero.Data from the IUF_NPC4_neurite_length_120hr component was analyzed at the endpoint IUF_NPC4_neurite_length_120hr in the positive analysis fitting direction relative to DMSO as the negative control and baseline of activity. Using a type of differentiation reporter, gain or loss-of-signal activity can be used to understand developmental effects.
Culture protocol: After the cell expansion period the cells are cultured for up to four weeks in which they are passaged every week as described in 3.6. Between one to three days after passaging spheres at a size of 0.3 mm are picked for the test method. For the assessment of neural progenitor cell migration and differentiation, the spheres are plated on poly-D-lysine/laminin coated 96-well flat bottom plates in differentiation medium (N2) to initiate migration and differentiation. Thereby one 0.3 mm big sphere is plated in the middle of a well. The differentiation medium consists of DMEM and Ham's F12 at a ratio of 3 to 1 supplemented with 1% N2 and 1% penicillin and streptomycin. Within 5 days NPCs radially migrate out of the sphere core and differentiate into radial glia cells (nestin positive), neurons (TUBB3 positive), oligodendrocytes (O4 positive) and astrocytes (GFAP positive). Cultivation during the test method is performed at 37C and 5% CO2 at a ph of 7.2-7.6.Exposure: 0.3 mm big hNPC are plated in the already prepared test conditions. Exposure starts at day 0 of differentiation and is continued over five days of differentiation until the experiment is terminated. Cells are fed with fresh medium at day 3 of differentiation. Therefore, half of the test condition solution (e.g. solvent control or compound dilution) is replaced by freshly prepared test condition solution.Test Method: Migration distance and cytotoxicity is determined after 72 hours based on brightfield images of each well. The assay is terminated by the assessment of cell viability and cytotoxicity as well as cell fixation after 120 h. Immunocytochemistry is performed for Hoechst positive nuclei, TUBB3 positive neurons and O4 positive oligodendrocytes. On the ICC images, migration after 120 hours, neuronal and oligodendrocyte number, neuronal morphology and neuron/oligodendrocyte specific migration is assessed. immunocytochemical staining (ICC) generates an image for each sphere. The plates are scanned using an automated high content imaging device and all nuclei and their positions are determined automatically based on their intensity and size. Images are imported to the Omnisphero software to run the image analysis that measures the following endpoints. The method is set up for 8 test conditions including 7 compound concentrations and one SC. […]
With `CN1COCN(Cc2cnc(Cl)s2)C1=N[N+](=O)[O-]`, the compound was called inactive. On the same count and under the same terms, then `CCOP(=S)(OCC)SCCSCC`, with “inactive”; and `CSC1=N[C@@](C)(c2ccccc2)C(=O)N1Nc1ccccc1`, with “inactive”; and `CCOC(=O)CC(SP(=O)(OC)OC)C(=O)OCC` (centres undefined), with “inactive”. In the case of `CON=C(C(=O)OC)c1ccccc1CON=C(C)c1cccc(C(F)(F)F)c1`, the AC50 was 24.7 µM (active). As to `CCOP(=S)(Oc1cnc(C(C)(C)C)nc1)OC(C)C` (centres undefined), the compound was called inactive. Same read-out and setting: with `CCOP(=O)(OCC)Oc1cc(C)nc(C(C)C)n1` the entry was “inactive”. On the same count and under the same terms, with `CCCCSP(=O)(SCCCC)SCCCC` the entry was “inactive”; with `CCOP(=S)(OCC)Oc1cc(C)nc(C(C)C)n1`, “inactive”; with `CN(C)[C@@H]1C(=O)C(C(N)=O)=C(O)[C@@]2(O)C(=O)C3=C(O)c4c(O)cccc4[C@@](C)(O)[C@H]3[C@H](O)[C@@H]12`, “inactive”.

As to `S=C1NCCN1`, the outcome was inactive. Still for that read-out and setting: with `CCCSP(=O)(OCC)SCCC` the entry was “inactive”; with `CC(C)N(C(=O)SCC(Cl)=C(Cl)Cl)C(C)C`, “inactive”. Consider `CC[C@H](C)[C@H]1O[C@]2(C=C[C@@H]1C)C[C@@H]1C[C@@H](C/C=C(\C)[C@@H](O[C@H]3C[C@H](OC)[C@@H](O[C@H]4C[C@H](OC)[C@@H](NC)[C@H](C)O4)[C@H](C)O3)[C@@H](C)/C=C/C=C3\CO[C@@H]4[C@H](O)C(C)=C[C@@H](C(=O)O1)[C@]34O)O2`, for which the half-maximal activity concentration (AC50) was 979 nM (active) and 3.08 µM (active).

On to `C[N+]1(C)CCCCC1`, for which the outcome was inactive. As for `CCOP(=O)(NC(C)C)Oc1ccc(SC)c(C)c1` (centres undefined), the result was inactive. On to `C=C(C)[C@H]1Cc2c(ccc3c2O[C@@H]2COc4cc(OC)c(OC)cc4[C@@H]2C3=O)O1`, for which the concentration at half-maximal activity (AC50) was 224 nM (active) and 10 nM (active). For `CC1=NNC(=O)N(/N=C/c2cccnc2)C1`, the call was inactive.

On to `CC(=NC#N)N(C)Cc1ccc(Cl)nc1`, for which the compound was called inactive.

`O=[N+]([O-])c1cc(C(F)(F)F)c(Cl)c([N+](=O)[O-])c1Nc1ncc(C(F)(F)F)cc1Cl`: the AC50 is 1.02 µM (active). On to `COP(=O)(NC(C)=O)SC` (centres undefined), for which the call was inactive. With `COP(=O)(OC)C(O)C(Cl)(Cl)Cl` (centres undefined), the AC50 is 5.03 µM (active). The same measure, in the same setting: with `COP(=O)(OC)OC(Br)C(Cl)(Cl)Br` (centres undefined) the figure was 23.5 µM (active). On to `CCOP(=S)(OCC)OC(Cl)C(Cl)(Cl)Cl` (centres undefined), for which the outcome was inactive.
